# What was measured:
# Experiment in all cases: DAPPL (digital affinity profiling via proximity ligation, sequencing); 10 mM Tris-HCl pH 7.5, 50 mM NaCl, 1 mM DTT, 4% glycerol, room temperature, 30 min; GST-TFs on glutathione beads, 16-mer random dsDNA library, 0.1% formaldehyde crosslink after washing; high values mean tight binding
# Details in all cases: protein: recombinant; tags: N-terminal GST; dsDNA, one strand shown
# FLI1 = biological target: T1, FLI1 (Homo sapiens, UniProt Q01543 1-452)
# T1 sequence: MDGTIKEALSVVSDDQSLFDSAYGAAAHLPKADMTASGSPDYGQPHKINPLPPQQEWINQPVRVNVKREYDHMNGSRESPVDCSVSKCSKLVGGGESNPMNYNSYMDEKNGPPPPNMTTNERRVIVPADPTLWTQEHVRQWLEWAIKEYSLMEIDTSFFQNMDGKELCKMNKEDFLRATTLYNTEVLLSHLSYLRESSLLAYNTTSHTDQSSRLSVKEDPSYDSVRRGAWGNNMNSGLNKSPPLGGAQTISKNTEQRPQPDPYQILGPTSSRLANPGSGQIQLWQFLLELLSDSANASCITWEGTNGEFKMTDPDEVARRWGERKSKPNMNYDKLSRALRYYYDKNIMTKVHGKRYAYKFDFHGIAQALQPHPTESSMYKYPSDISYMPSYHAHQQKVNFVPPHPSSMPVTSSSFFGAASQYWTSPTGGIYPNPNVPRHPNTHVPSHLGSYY
# Summary of the method: (§1)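 Human transcription factors carrying a GST fusion were produced in yeast, bound to glutathione beads, tagged with DNA barcodes and pooled together with a tag-only sample. Each pool was held with 200 nmole of a random double-stranded 16-mer DNA library in Tris/NaCl/DTT/glycerol buffer for 30 min at room temperature, then washed, crosslinked in 0.1% formaldehyde, proximity-ligated with BsaI/T4 ligase (1 h, 37 °C), PCR-amplified and sequenced on an Illumina NextSeq500. Binding signal is the read frequency of each hexamer for a given factor divided by its frequency in the tag-only sample.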
# ELK1 = biological target: T2, ELK1 (Homo sapiens, UniProt P19419 1-428)
# T2 sequence: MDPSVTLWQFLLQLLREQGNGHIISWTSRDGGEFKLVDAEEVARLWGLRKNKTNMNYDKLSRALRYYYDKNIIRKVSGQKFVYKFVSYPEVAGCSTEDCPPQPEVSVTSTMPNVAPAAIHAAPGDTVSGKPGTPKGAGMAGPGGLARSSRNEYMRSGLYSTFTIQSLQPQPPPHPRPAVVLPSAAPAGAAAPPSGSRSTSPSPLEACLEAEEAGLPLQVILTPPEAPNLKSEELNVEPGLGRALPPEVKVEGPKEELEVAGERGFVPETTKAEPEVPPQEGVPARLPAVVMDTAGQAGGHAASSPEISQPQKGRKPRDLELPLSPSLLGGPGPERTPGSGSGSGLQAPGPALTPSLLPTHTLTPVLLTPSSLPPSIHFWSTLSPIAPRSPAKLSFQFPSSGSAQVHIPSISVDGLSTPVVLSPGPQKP
# Summary of the method: as §1
# GABPA = biological target: T3, GABPA (Homo sapiens, UniProt Q06546 1-454)
# T3 sequence: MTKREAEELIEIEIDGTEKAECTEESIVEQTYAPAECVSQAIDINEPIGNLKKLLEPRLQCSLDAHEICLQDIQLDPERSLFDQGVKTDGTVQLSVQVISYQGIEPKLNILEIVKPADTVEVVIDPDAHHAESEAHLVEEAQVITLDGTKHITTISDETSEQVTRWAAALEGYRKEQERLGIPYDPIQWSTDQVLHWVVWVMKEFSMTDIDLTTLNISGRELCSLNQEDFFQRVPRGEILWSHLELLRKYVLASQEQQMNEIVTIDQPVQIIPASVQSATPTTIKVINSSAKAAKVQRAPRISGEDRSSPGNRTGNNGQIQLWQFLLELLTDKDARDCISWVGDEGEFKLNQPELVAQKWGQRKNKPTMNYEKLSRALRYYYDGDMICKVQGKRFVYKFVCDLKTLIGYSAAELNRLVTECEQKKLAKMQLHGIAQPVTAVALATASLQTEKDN
# Summary of the method: as §1
# ERG = biological target: T4, ERG (Homo sapiens, UniProt P11308 1-479)
# T4 sequence: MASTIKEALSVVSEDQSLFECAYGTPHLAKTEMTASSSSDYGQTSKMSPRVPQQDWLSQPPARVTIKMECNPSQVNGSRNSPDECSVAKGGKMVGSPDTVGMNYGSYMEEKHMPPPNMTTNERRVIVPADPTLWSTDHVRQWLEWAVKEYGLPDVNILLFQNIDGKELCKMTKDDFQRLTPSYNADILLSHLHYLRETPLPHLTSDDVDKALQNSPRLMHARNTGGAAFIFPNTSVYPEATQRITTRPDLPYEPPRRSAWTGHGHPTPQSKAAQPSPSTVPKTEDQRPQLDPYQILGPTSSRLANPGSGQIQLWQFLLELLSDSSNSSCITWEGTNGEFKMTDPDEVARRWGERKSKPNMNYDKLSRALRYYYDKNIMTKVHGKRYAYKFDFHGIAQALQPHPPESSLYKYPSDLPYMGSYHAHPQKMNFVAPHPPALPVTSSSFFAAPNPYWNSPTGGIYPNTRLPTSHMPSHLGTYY
# Summary of the method: as §1
# ELF1 = ELF1 (Homo sapiens, UniProt P32519 1-619)
# Summary of the method: as §1
# EHF = biological target: T5, EHF (Homo sapiens, UniProt Q9NZC4 1-300)
# T5 sequence: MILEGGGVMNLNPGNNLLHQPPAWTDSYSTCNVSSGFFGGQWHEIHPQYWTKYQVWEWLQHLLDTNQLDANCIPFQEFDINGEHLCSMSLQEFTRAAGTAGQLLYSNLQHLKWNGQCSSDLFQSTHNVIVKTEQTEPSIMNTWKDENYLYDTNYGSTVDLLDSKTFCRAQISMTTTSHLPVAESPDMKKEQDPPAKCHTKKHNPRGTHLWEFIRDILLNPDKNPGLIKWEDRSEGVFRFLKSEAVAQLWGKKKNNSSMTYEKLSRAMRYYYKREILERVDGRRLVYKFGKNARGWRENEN
# Summary of the method: as §1
# SPI1 = SPI1 (Homo sapiens, UniProt P17947 1-270)
# Summary of the method: as §1
# SPIB = SPIB (Homo sapiens, UniProt Q01892 1-262)
# Summary of the method: as §1
# ELK3 = biological target: T6, ELK3 (Homo sapiens, UniProt P41970 1-407)
# T6 sequence: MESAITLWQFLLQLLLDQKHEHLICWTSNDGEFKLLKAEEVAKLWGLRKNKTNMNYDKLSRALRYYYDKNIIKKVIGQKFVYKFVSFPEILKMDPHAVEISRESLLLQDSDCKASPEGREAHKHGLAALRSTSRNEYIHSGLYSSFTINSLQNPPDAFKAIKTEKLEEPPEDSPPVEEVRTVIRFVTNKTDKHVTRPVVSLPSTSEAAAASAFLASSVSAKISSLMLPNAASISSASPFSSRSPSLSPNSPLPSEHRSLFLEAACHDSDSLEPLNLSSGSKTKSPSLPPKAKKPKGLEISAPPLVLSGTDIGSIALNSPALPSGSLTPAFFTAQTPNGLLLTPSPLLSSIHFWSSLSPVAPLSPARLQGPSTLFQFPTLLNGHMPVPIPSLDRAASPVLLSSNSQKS
# Summary of the method: as §1
# ELF1, sequence (P32519 whole entry): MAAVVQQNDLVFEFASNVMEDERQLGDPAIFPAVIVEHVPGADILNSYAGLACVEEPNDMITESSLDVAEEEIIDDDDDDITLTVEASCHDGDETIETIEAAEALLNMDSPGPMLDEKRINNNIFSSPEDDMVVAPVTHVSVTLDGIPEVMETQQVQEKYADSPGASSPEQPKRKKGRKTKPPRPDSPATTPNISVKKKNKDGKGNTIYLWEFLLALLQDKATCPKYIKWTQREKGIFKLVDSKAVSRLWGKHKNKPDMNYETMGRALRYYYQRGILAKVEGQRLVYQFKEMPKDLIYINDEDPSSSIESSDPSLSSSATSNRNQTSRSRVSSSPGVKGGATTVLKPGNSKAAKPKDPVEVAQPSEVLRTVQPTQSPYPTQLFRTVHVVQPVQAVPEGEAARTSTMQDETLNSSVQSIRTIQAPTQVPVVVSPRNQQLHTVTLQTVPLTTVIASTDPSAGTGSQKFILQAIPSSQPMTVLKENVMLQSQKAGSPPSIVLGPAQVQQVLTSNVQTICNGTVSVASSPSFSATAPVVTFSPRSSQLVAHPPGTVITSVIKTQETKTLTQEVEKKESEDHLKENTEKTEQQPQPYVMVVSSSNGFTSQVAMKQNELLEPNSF
# SPIB, sequence (Q01892 whole entry): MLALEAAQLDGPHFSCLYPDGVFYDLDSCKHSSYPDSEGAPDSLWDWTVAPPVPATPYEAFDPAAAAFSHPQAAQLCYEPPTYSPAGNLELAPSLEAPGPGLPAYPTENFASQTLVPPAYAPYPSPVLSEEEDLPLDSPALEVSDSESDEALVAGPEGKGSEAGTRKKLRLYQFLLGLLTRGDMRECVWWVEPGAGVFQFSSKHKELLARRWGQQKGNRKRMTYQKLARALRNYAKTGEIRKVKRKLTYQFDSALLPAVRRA
Sequence,binding signal (FLI1),binding signal (ELK1),binding signal (GABPA),binding signal (ERG),binding signal (ELF1),binding signal (EHF),binding signal (SPI1),binding signal (SPIB),binding signal (ELK3)
CGCCTA,"1.17 fold enrichment (6-mer frequency, TF over GST control)","1.19 fold enrichment (6-mer frequency, TF over GST control)","1.15 fold enrichment (6-mer frequency, TF over GST control)","1.14 fold enrichment (6-mer frequency, TF over GST control)","1.16 fold enrichment (6-mer frequency, TF over GST control)","1.23 fold enrichment (6-mer frequency, TF over GST control)","1.13 fold enrichment (6-mer frequency, TF over GST control)","1.22 fold enrichment (6-mer frequency, TF over GST control)","1.24 fold enrichment (6-mer frequency, TF over GST control)"
AAGTTT,"1.42 fold enrichment (6-mer frequency, TF over GST control)","1.48 fold enrichment (6-mer frequency, TF over GST control)","1.42 fold enrichment (6-mer frequency, TF over GST control)","1.36 fold enrichment (6-mer frequency, TF over GST control)","1.37 fold enrichment (6-mer frequency, TF over GST control)","1.5 fold enrichment (6-mer frequency, TF over GST control)","1.45 fold enrichment (6-mer frequency, TF over GST control)","1.6 fold enrichment (6-mer frequency, TF over GST control)","1.44 fold enrichment (6-mer frequency, TF over GST control)"
TGTTTG,"1.52 fold enrichment (6-mer frequency, TF over GST control)","1.31 fold enrichment (6-mer frequency, TF over GST control)","1.32 fold enrichment (6-mer frequency, TF over GST control)","1.27 fold enrichment (6-mer frequency, TF over GST control)","1.22 fold enrichment (6-mer frequency, TF over GST control)","1.31 fold enrichment (6-mer frequency, TF over GST control)","1.29 fold enrichment (6-mer frequency, TF over GST control)","1.42 fold enrichment (6-mer frequency, TF over GST control)","1.29 fold enrichment (6-mer frequency, TF over GST control)"
CCCCAC,"1.19 fold enrichment (6-mer frequency, TF over GST control)","1.24 fold enrichment (6-mer frequency, TF over GST control)","1.19 fold enrichment (6-mer frequency, TF over GST control)","1.2 fold enrichment (6-mer frequency, TF over GST control)","1.24 fold enrichment (6-mer frequency, TF over GST control)","1.34 fold enrichment (6-mer frequency, TF over GST control)","1.22 fold enrichment (6-mer frequency, TF over GST control)","1.25 fold enrichment (6-mer frequency, TF over GST control)","1.34 fold enrichment (6-mer frequency, TF over GST control)"
GTAATT,"1.23 fold enrichment (6-mer frequency, TF over GST control)","1.1 fold enrichment (6-mer frequency, TF over GST control)","1.19 fold enrichment (6-mer frequency, TF over GST control)","1.19 fold enrichment (6-mer frequency, TF over GST control)","1.22 fold enrichment (6-mer frequency, TF over GST control)","1.21 fold enrichment (6-mer frequency, TF over GST control)","1.25 fold enrichment (6-mer frequency, TF over GST control)","1.23 fold enrichment (6-mer frequency, TF over GST control)","1.29 fold enrichment (6-mer frequency, TF over GST control)"
TACGGA,"1.26 fold enrichment (6-mer frequency, TF over GST control)","1.25 fold enrichment (6-mer frequency, TF over GST control)","1.21 fold enrichment (6-mer frequency, TF over GST control)","1.37 fold enrichment (6-mer frequency, TF over GST control)","1.3 fold enrichment (6-mer frequency, TF over GST control)","1.45 fold enrichment (6-mer frequency, TF over GST control)","1.56 fold enrichment (6-mer frequency, TF over GST control)","1.48 fold enrichment (6-mer frequency, TF over GST control)","1.43 fold enrichment (6-mer frequency, TF over GST control)"
ATACGC,"1.09 fold enrichment (6-mer frequency, TF over GST control)","1.14 fold enrichment (6-mer frequency, TF over GST control)","1.2 fold enrichment (6-mer frequency, TF over GST control)","1.13 fold enrichment (6-mer frequency, TF over GST control)","1.17 fold enrichment (6-mer frequency, TF over GST control)","1.11 fold enrichment (6-mer frequency, TF over GST control)","1.08 fold enrichment (6-mer frequency, TF over GST control)","1.19 fold enrichment (6-mer frequency, TF over GST control)","1.18 fold enrichment (6-mer frequency, TF over GST control)"

# From PMC7862700, “An all-to-all approach to the identification of sequence-specific readers for epigenetic DNA modifications on cytosine”
